# Shown are actives, neighbours in structure and some others; about 12% of the full set was active somewhere.
# Shiga inhibitor: inhibitors of Shiga toxin in Vero cells; inhibition, % at 38.7 µM; 290,000 tested, 9.2% active; AID 2315; Vero cells, Shiga toxin protein synthesis inhibition reporter; in the data active = inhibition mostly above about 28%, no sharp cut-off; inactive = mostly below about 43%; note: 0% is about no effect
# SARS PLpro yeast: SARS-CoV PLP inhibition in yeast; S. cerevisiae expressing SARS-CoV PLpro, growth rescue; Potency, µM (doses to about 32.9 µM), inactives show top-dose activity, positive = growth rescue, actives largely listed as activators; 330,000 tested, 0.19% active; note: potency is the fitted concentration of half-maximal effect; 0% is about no effect; nearly all actives have a fitted effect of over 55% in size
# NS1 inh: blocks influenza NS1 protein function | Potency, µM (highest dose often 46.1 µM), inactives show at the highest dose activity, positive = more growth | 270,000 tested, 0.4% active; note: potency is the fitted concentration of half-maximal effect; actives are rising curves; nearly all actives have a fitted effect of over 50% in size
#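 In this qHTS, NS1 from influenza A is expressed in budding yeast, where it slows growth. Cells are switched from glucose to 2% galactose medium (pH 6.0, -URA), treated with compound, and growth recovery is read at OD600.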
# CHX counter-1: counter-screen hit for Shiga toxin inhibitors, cycloheximide | cell reporter, cycloheximide protein synthesis inhibition counterscreen | max response, % | 300,000 tested, 12% active; in the data active = max response mostly above about 13%, no sharp cut-off; inactive = mostly below about 14%; note: read at 38.3 µM for the half of the compounds with a filed dose; 0% is about no effect
# CHX counter-2: affects protein synthesis reporter in cycloheximide counter-screen; shares compounds with Shiga inhibitor; Cycloheximide counterscreen, protein synthesis reporter, Shiga toxin assay; Potency, µM (top dose mostly 38.3 µM), without a hit: at the highest dose activity (activation), most hits filed as activators; 510 tested, 3% active; AID 2318; note: potency is the fitted concentration of half-maximal effect; 0% is about no effect
# Numbers without * were called inactive; ? = inconclusive; . = no result shown. Unless noted, calls come from the whole dose curve.
SMILES,Shiga inhibitor,SARS PLpro yeast,NS1 inh,CHX counter-1,CHX counter-2
CCCCc1ccc(NS(=O)(=O)N(C)C)cc1,72*,-21%,-77%,2,3%
CCc1ccc(CN(C)C(=O)c2cc(COc3c(F)cccc3F)on2)cc1,42,-2%,5%,23,.
O=C(Cc1cccs1)Nc1ccc(-c2nnc(-c3ccco3)o2)cc1,49*,0%,.,12,?
O=c1[nH]nc(SCc2nnc(-c3ccc([N+](=O)[O-])cc3)o2)n1C1CCCCC1,3,1%,-5%,1,.
CC(C)Oc1ccc(C(=O)NC(Cc2c[nH]c3ccccc23)C(=O)NN)cc1 (centres undefined),37*,-1%,18%,9,1%
Cc1cc(NC(=O)c2cc(F)c(F)cc2Cl)no1,35*,7%,15%,-1,6%
CN(C(=O)CSc1nc2c(c(=O)[nH]1)CCCC2)C1CCCCC1,-8,1%,5%,0,.
C/C(=N\NC(=S)Nc1cccc(C)c1)c1cccc(N)c1,34,9%,18%,17,.
CC(=O)N1CCc2cc(S(=O)(=O)NC(CC(C)C)C(=O)Nc3ccc4c(c3)OCCO4)ccc21 (centres undefined),79*,3%,0%,7,1%
CC(=O)NCCOc1nc(N2CCCCC2)nc(N2CCCCC2)n1,-5,0%,-4%,2,.
Cc1c(NC(=O)c2cc(-c3cccs3)on2)c(=O)n(-c2ccccc2)n1C,5,-2%,-38%,7,.
NS(=O)(=O)c1ccc(CCNC(=O)c2ccc(NC3=NC4CS(=O)(=O)CC4S3)cc2)cc1 (centres undefined),114*,-9%,1%,-4,-1%
CC(C)CNC(=O)c1noc2c1CCCC2,51*,0%,?,9,-1%
CC(=O)c1ccc2noc(-c3ccc(F)cc3)c2c1,52*,-2%,.,13,2%
[N-]=[N+]=Nc1ccc(C(=O)CSC[C@H](NC(=O)CC[C@H](N)C(=O)O)C(=O)NCC(=O)O)cc1,.,.,-9%,.,.
COc1ccc(N=C(c2ccccc2)c2c(C)[nH]n(-c3ccccc3)c2=O)c(OC)c1,27,0%,-1%,6,.
O=C(c1ccco1)N1CCN(CCCCOc2cccc3ccccc23)CC1,37*,1%,-20%,7,0%
Cc1ccc2nc(-c3ccccc3)cc(C(=O)NCC3CCCO3)c2c1 (centres undefined),40*,0%,-12%,10,1%
CCOC(=O)C1CCCN(c2nc3ccccc3nc2C(C#N)C(=O)OCC)C1 (centres undefined),133*,-1%,-31%,-1,-3%
CC(C)NS(=O)(=O)c1ccc(OCC(=O)Nc2ccccc2F)cc1,34*,3%,4%,7,8%
O=C(NCC1CCCO1)Nc1ccc2c(c1)OCO2 (centres undefined),43*,-2%,5%,7,?
Cc1[nH]nc(-c2ccc(O)cc2O)c1-c1nc2ccccc2s1,12,1%,.,-6,.
Cc1nc(N2CCCCC2)sc1C(=O)c1ccc(SCCO)c([N+](=O)[O-])c1,8,1%,.,17,.
O=C(Cn1ncc2c(=O)oc3ccccc3c21)N(Cc1ccco1)C1CCCCC1,48*,7%,-46%,1,-2%
Cc1ccc(NC(=O)c2ccc(Cn3cc(Br)cn3)o2)cc1,38*,-24%,-1%,8,3%
SMILES,Shiga inhibitor,SARS PLpro yeast,NS1 inh,CHX counter-1,CHX counter-2
Cc1cc(=O)[nH]c(SCC(=O)Nc2ccc(C(=O)O)cc2)n1,-4,10%,-2%,3,.
CCSc1nc2ccccc2[nH]1,8,12%,-64%,4,.
C=CCNc1sc(C(=O)c2ccccc2)c(N)c1-c1nc2ccccc2s1,73*,2%,-36%,13,?
CC(=O)Nc1ccc(NC(=O)COC(=O)c2c3c(nc4ccccc24)CCN(Cc2ccccc2)C3)cc1,22*,1%,10%,1,-4%
NS(=O)(=O)c1ccc(CCNC(=O)CSCC(=O)Nc2ccc(Cl)cc2)cc1,.,4%,.,.,.
O=C(OCc1c(F)cccc1Cl)c1cc([N+](=O)[O-])ccc1N1CCOCC1,.,4%,.,.,.
COc1cc(OC)nc(Oc2cc(C=O)ccc2OC)n1,19,0%,0%,-1,.
O=C(NCCc1c[nH]c2ccccc12)C1CCCN(S(=O)(=O)c2ccccc2)C1 (centres undefined),-12,2%,2%,0,.
COc1cc(OC)nc(NC(=O)CSc2nnc(-c3ccccc3)n2C2CCCCC2)n1,.,.,19%,.,.

# Assay outcomes deposited in PubChem by National Center for Advancing Translational Sciences (NCATS).
